Source: PubChem (several laboratories)
Hits are enriched below; roughly 3.1% of the tested compounds scored in any of these assays.
FadD28 FP inh – inhibitors of FadD28 bisubstrate probe binding, primary screen, biochemical, fluorescence polarization, single point | Mycobacterium tuberculosis FadD28 fatty-acid-AMP ligase | inhibition, % at 12.5 µM | 360,000 tested, 0.22% active; in the data active = inhibition above about 8.5%, passing the limit was not always enough
SARS 3CLpro inh – SARS-CoV 3CLpro protease inhibitors, primary screen, biochemical, quenched FRET; Replicase polyprotein 1ab (Severe acute respiratory syndrome coronavirus), P0C6X7; recombinant SARS-CoV 3CLpro, quenched FRET peptide cleavage; inhibition, % at 6 µM; 290,000 tested, 0.14% active; in the data active = inhibition above about 12%
GDH-TPI counter – GDH-TPI coupling enzyme inhibitors, primary screen, artefact control for M. tuberculosis FBA inhibitor project, biochemical, absorbance, full deck; GDH-TPI coupled enzyme counterscreen, NADH absorbance; inhibition, % at 4.8 µM; 360,000 tested, 1.2% active; in the data active = inhibition above about 30%
FBA Mtb inh – Mtb FBA enzyme inhibitors, primary screen, biochemical, fluorescence, strain H37Rv. purified M. tuberculosis FBA, fluorescence read-out. Fructose-bisphosphate aldolase (Mycobacterium tuberculosis (strain ATCC 25618 / H37Rv)), …. inhibition, % at 1 µM. AID 588726, 2011. 360,000 tested, 2.3% active; in the data active = inhibition above about 27%
Target sequence (P9WQA3 whole entry, looked up): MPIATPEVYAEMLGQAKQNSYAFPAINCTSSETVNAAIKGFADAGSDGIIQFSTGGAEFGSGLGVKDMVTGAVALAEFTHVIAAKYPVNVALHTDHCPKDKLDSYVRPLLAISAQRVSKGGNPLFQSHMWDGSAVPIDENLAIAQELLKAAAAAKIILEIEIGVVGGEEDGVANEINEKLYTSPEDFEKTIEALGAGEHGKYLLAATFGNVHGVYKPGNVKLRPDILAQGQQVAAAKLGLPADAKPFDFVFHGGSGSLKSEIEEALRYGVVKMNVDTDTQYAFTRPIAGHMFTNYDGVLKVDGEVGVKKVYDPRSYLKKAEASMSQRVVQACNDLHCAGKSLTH
BioA inh – M. tuberculosis BioA enzyme inhibitors, primary screen, biochemical, plate reader, single point, HTS; 7,8-diaminopelargonic acid synthase BioA (Mycobacterium tuberculosis); purified M. tuberculosis BioA enzyme; inhibition, % at 9.99 µM; 360,000 tested, 0.096% active; in the data active = inhibition above about 40%
Numbers stand for hits; n = inactive; x = no result shown; + = active, no number.

SMILES	FadD28 FP inh	SARS 3CLpro inh	GDH-TPI counter	FBA Mtb inh	BioA inh
O=C(CC(=O)c1ccccc1)Nc1cc([N+](=O)[O-])ccc1Cl	n	n	31	n	n
CN1C(=O)c2cc(NC(=O)c3ccc(F)c(F)c3)ccc2OC[C@@H]2O[C@H](CC(=O)N[C@@H]3CCN(Cc4ccccc4)C3)CC[C@@H]21	x	x	x	x	n
O=C(N/N=C/c1c(O)n(-c2cccc3ccccc23)c(=O)[nH]c1=O)c1ccncc1	n	n	43	n	n
COCC(=O)Nc1ccc2c(c1)OC[C@H](C)N(Cc1cc(F)ccc1F)C[C@@H](C)[C@H](OC)CN(C)C2=O	x	x	x	x	n
CN(C)Cc1cn(CC[C@H]2CC[C@@H](NS(=O)(=O)c3ccccc3)[C@@H](CO)O2)nn1	x	x	x	x	n
C/C=C/c1cnc2c(c1)C(=O)N([C@H](C)CO)C[C@H](C)[C@H](CN(C)C(=O)Nc1ccc(C(F)(F)F)cc1)O2	x	x	x	x	n
O=C(N/N=C/c1c(O)n(Cc2ccco2)c(=O)[nH]c1=O)c1ccccc1	n	n	n	n	n
COc1ccc(OCC(O)CN2CCC(CN3C(=O)c4cccc5cccc(c45)C3=O)CC2)cc1 (stereo not given)	n	x	45.2	n	x
Cc1ccc2oc(-c3cccc(NC(=O)Cc4cccs4)c3)nc2c1	n	n	n	n	n
Cc1ccc(S(=O)(=O)c2c(C)nn(C(C)(C)C)c2OC(=O)c2ccco2)cc1	n	n	n	189.2	n
Cc1c(CCC(=O)O)c(=O)oc2cc(O)ccc12	n	n	n	+	n
CN(C)C(=O)C[C@H]1CC[C@H](NS(=O)(=O)c2ccccc2)[C@@H](CO)O1	x	x	x	x	n
Cc1cc2nc(/C=C/c3cccnc3)[nH]c2cc1C	n	n	45	+	n
Cc1ccccc1-c1n[nH]c(=S)n1/N=C/C=C/c1ccco1	n	n	43.5	n	n
CCc1cccc2c(C(=O)COC(=O)c3nccnc3N)c[nH]c12	n	x	n	n	n
Cn1c2ccccc2c2nnc(SCC(=O)Nc3cccc(O)c3)nc21	n	n	35.0	n	n
Cc1cccc(-c2nc3cc(NC(=O)C4CCCO4)ccc3o2)c1 (stereo not given)	n	n	n	114	x
COc1ccc(Cn2c(O)c(/C=N/NC(=O)c3ccncc3)c(=O)[nH]c2=O)cc1	n	n	42	n	n
O=C(Nc1ccc(Cl)c(Cl)c1)N[C@@H]1CC[C@@H](CCn2cc(C3CC3)nn2)O[C@@H]1CO	x	x	x	x	n
COc1cccc(S(=O)(=O)N(C)C[C@H]2Oc3cc(C#CCC(C)C)ccc3S(=O)(=O)N([C@H](C)CO)C[C@H]2C)c1	x	x	x	x	n
COc1ccc2cc3cc(C(=O)Nc4ccccc4N4CCN(C)CC4)oc3nc2c1	n	n	n	n	n
O=C(Nc1ccc2c(c1)OCO2)N[C@H]1CC[C@H](CCNC(=O)C2CC2)O[C@H]1CO	x	x	x	x	n
CCOC(=O)C1CCN(C(=O)c2sccc2Cl)CC1	n	n	n	+	n
Cc1ccsc1C=Nc1ccc(O)cc1	n	n	n	n	n
COc1ccc(NC(=O)N(C)C[C@@H]2Oc3c(NC(=O)c4cnccn4)cccc3C(=O)N([C@@H](C)CO)C[C@H]2C)cc1	x	x	x	x	n
SMILES	FadD28 FP inh	SARS 3CLpro inh	GDH-TPI counter	FBA Mtb inh	BioA inh
CCOc1ccc(NC(=O)c2cc3cc4ccc(C)cc4nc3o2)cc1	x	n	x	x	x
COc1cc(/C=C2\SC(=O)NC2=O)ccc1Oc1ccc([N+](=O)[O-])cn1	n	n	36	n	n
C=CCNC(=O)c1cn(CC)c2cc(N3CCN(C(=O)c4ccco4)CC3)c(F)cc2c1=O	n	n	n	97.0	n
Cc1cccc(-c2ccc([C@@H]3[C@H]4CN(S(=O)(=O)c5cn(C)cn5)CCCCN4[C@H]3CO)cc2)c1	x	x	x	x	n
O=c1oc(-c2ccc(O)c(O)c2)cc2cc(O)cc(O)c12	12	x	32	n	n
CCCC(=O)Nc1ccc(Cl)c(-c2nc3ncccc3o2)c1	n	n	n	n	n
CC(C)NC(=O)N[C@H]1C=C[C@H](CC(=O)NC2Cc3ccccc3C2)O[C@@H]1CO	x	x	x	x	n
CCCCNC(=O)c1cc2c(=O)n3cccc(C)c3nc2n(CCN2CCOCC2)c1=N	n	n	n	136.7	x
CN(C)S(=O)(=O)c1ccc(NC(=O)c2cc3ccccc3o2)cc1	n	n	n	n	44
O=C(Nc1cccc(-c2cn3cccnc3n2)c1)c1ccc(Br)o1	n	n	n	+	n
O=C(Nc1ccc2c(c1)OCO2)C1Cc2c(-c3cccnc3)ccnc2O1 (stereo not given)	n	x	n	n	n
N=c1c(C(=O)NCc2ccc(F)cc2)cc2c(=O)n3ccccc3nc2n1Cc1ccco1	n	n	n	38.0	n
C[C@@H]1CCCCO[C@@H](CN(C)C(=O)CCC(F)(F)F)[C@H](C)CN([C@H](C)CO)C(=O)c2cc(NC(=O)c3ccccc3)ccc2O1	x	x	x	x	n
C[C@H]1CN([C@@H](C)CO)C(=O)c2cccc(NC(=O)C3CCCCC3)c2O[C@@H]1CN(C)Cc1ccc(Cl)c(Cl)c1	x	x	x	x	n
COc1cc(/C=N/Nc2nc3ccccc3o2)cc(OC)c1O	n	n	31	n	n
CCc1cccc2c(C(=O)COC(=O)c3c(C)noc3C)c[nH]c12	n	n	n	n	n
COc1ccc2nc(C)cc(N/N=C/c3ccccc3)c2c1	n	x	n	n	n
Cc1cccn2cc(-c3cccc(NC(=O)c4cccs4)c3)nc12	n	n	n	n	x
Cc1cccc(S(=O)(=O)N2CCCCN3[C@H](CO)[C@H](c4ccc(C#CC5CC5)cc4)[C@H]3C2)c1	x	x	x	x	n
C[C@H](CO)N1C[C@H](C)[C@@H](CN(C)Cc2ccccc2)Oc2ccc(NC(=O)C3CCCCC3)cc2CC1=O	x	x	x	x	n
CCC(=O)N1C[C@@H](C)[C@H](OC)CN(C)C(=O)c2cc(NS(=O)(=O)CC)ccc2OC[C@@H]1C	x	x	x	x	n
CN(C)C=Nc1ncc2c3ccccc3n(Cc3ccccc3)c2c1C#N	n	n	n	n	n
CC(C)C[C@H]1CNC(=S)N1CC1CCCN1C[C@H](Cc1ccccc1)N1C[C@H](Cc2ccc(O)cc2)N(CC2CCCCCC2)C1=S (stereo not given in full)	n	x	32	n	n
COc1ccccc1/C=C(\NC(=O)c1ccc(OC)c(OC)c1)C(=O)Nc1ccc([N+](=O)[O-])cc1	n	n	35.6	n	x
COc1ccc(C(=O)Cn2c(C(=O)/C=C/c3ccccc3)nc3ccccc32)cc1	n	n	32	n	n
CN(C)c1ccc(C(=O)N/N=C/C23CC[C@@H](O)CC2(O)CC[C@@H]2[C@@H]3CCC3(C)C(C4=CC(=O)OC4)CCC23O)cc1 (stereo not given in full)	n	n	45	n	n
C[C@H](O)[C@H](O)[C@H]1CNc2nc(N)[nH]c(=O)c2N1	n	x	n	73	n
